# In publication PMC11995724, “Antibiotic target discovery by integrated phenotypic and activity-based profiling of electrophilic fragments” (Cell chemical biology, 2025):
# The campaign covered roughly 3,200 compounds. About 110 (3.4%) showed an effect of 50% or more. The entries come from a sample that favours strong results as a whole.
# Tested on: T1, V. cholerae SAD30
# T1 construct: SAD30
# Design: species or system S. aureus MSSA476 (TSB) or V. cholerae SAD30 (LB); 384-well bacterial growth screen at 25 uM, OD600 relative to DMSO control
# Conditions: relative growth, OD600, LB; 25 µM; inhibitor
row,Compound,% of control remaining [%]
1,"C=CC(=O)NCC(=C)c1ccccc1 [2-B09, N-(2-phenylprop-2-en-1-yl)prop-2-enamide]",87.2624
2,"N#CC(=Cc1ccc(Cl)cc1Cl)C(=O)Nc1nccs1 [9-H19, 2-cyano-3-(2,4-dichlorophenyl)-N-(1,3-thiazol-2-yl)prop-2-enamide]",79.4697
3,"CC(Cl)C(=O)Nc1ccc(SC(F)F)cc1 (stereo not drawn) [4-L09, 2-chloro-N-{4-[(difluoromethyl)sulfanyl]phenyl}propanamide]",88.1604
4,"N#Cc1ccc2c(c1)CCN2C(=O)CCl [5-N09, 1-(2-chloroacetyl)-2,3-dihydro-1H-indole-5-carbonitrile]",93.4748
5,"C=CC(=O)NCc1ccc(S(=O)(=O)NC2CC2)cc1 [2-P19, N-{[4-(cyclopropylsulfamoyl)phenyl]methyl}prop-2-enamide]",96.8349
6,"Cc1cc(NC(=O)CCl)n(-c2ccccc2)n1 [4-G05, 2-chloro-N-(3-methyl-1-phenyl-1H-pyrazol-5-yl)acetamide]",102.825
7,"O=C(CCl)Nc1ccc(Oc2ccccc2)cc1 [4-J09, 2-chloro-N-(4-phenoxyphenyl)acetamide]",97.6493
8,"COc1ccc([N+](=O)[O-])cc1N1C(=O)C=CC1=O [10-P13, 1-(2-methoxy-5-nitrophenyl)-2,5-dihydro-1H-pyrrole-2,5-dione]",32.7294
9,"O=C1C=CC(=O)N1c1ccccc1Sc1ccccc1 [10-K12, 1-[2-(phenylsulfanyl)phenyl]-2,5-dihydro-1H-pyrrole-2,5-dione]",28.0538
10,"C=CC(=O)N1CCC(C(=O)NC[C@H]2C[C@@H](O)C2)(c2ccccc2)CC1 [3-O04, 4-phenyl-1-(prop-2-enoyl)-N-{[(1s,3s)-3-hydroxycyclobutyl]methyl}piperidine-4-carboxamide]",105.852
11,"COc1ccc2c(c1)OCCN(C(=O)C(C)Cl)C2 (stereo not drawn) [7-E04, 2-chloro-1-(8-methoxy-2,3,4,5-tetrahydro-1,4-benzoxazepin-4-yl)propan-1-one]",86.04
12,"Cc1cc(C(=O)CCl)c(C)n1-c1ccc(C(F)(F)F)cc1 [10-J14, 2-chloro-1-{2,5-dimethyl-1-[4-(trifluoromethyl)phenyl]-1H-pyrrol-3-yl}ethan-1-one]",98.4999
13,"CC(Cl)C(=O)N1CCc2ncccc2C1 (stereo not drawn) [7-I19, 2-chloro-1-(5,6,7,8-tetrahydro-1,6-naphthyridin-6-yl)propan-1-one]",77.5814
14,"C=CC(=O)Nc1ccc(S(=O)(=O)N(C)C)c(C)c1 [2-E06, N-[4-(dimethylsulfamoyl)-3-methylphenyl]prop-2-enamide]",93.4382
15,"Cc1cccc(NC(=O)NC(=O)CCl)c1C [4-D21, 3-(2-chloroacetyl)-1-(2,3-dimethylphenyl)urea]",104.033
16,"COc1ccc(CCN2C(=O)C=CC2=O)cc1 [10-A05, 1-[2-(4-methoxyphenyl)ethyl]-2,5-dihydro-1H-pyrrole-2,5-dione]",35.8465
17,"Cc1ccc(C)c(N2C(=O)C=CC2=O)c1 [10-F13, 1-(2,5-dimethylphenyl)-2,5-dihydro-1H-pyrrole-2,5-dione]",31.3267
18,"O=C(CCl)N1N=C(c2cccs2)CC1c1cccc(O)c1 (stereo not drawn) [6-L04, 2-chloro-1-[5-(3-hydroxyphenyl)-3-(thiophen-2-yl)-4,5-dihydro-1H-pyrazol-1-yl]ethan-1-one]",102.076
19,"COc1ccc(-c2nn(-c3ccccc3)cc2C=C(C#N)C(N)=O)cc1 [8-L16, 2-cyano-3-[3-(4-methoxyphenyl)-1-phenyl-1H-pyrazol-4-yl]prop-2-enamide]",71.7199
20,"CCn1nc(C)c(CNC(=O)CCl)c1C [7-P10, 2-chloro-N-[(1-ethyl-3,5-dimethyl-1H-pyrazol-4-yl)methyl]acetamide]",85.1148
21,"O=C(CCl)N1CCN(S(=O)(=O)c2cccc([N+](=O)[O-])c2)CC1 [4-C19, 2-chloro-1-[4-(3-nitrobenzenesulfonyl)piperazin-1-yl]ethan-1-one]",91.0934
22,"O=C1C=CC(=O)N1c1ccc(SC(F)F)cc1 [10-A18, 1-{4-[(difluoromethyl)sulfanyl]phenyl}-2,5-dihydro-1H-pyrrole-2,5-dione]",28.9889
23,"CC(C)N(Cc1ccc(N(C)C)cc1)C(=O)CCl [5-E06, 2-chloro-N-{[4-(dimethylamino)phenyl]methyl}-N-(propan-2-yl)acetamide]",100.2
24,"CS(=O)(=O)c1ccc(C(=O)CCl)cc1 [10-I13, 2-chloro-1-(4-methanesulfonylphenyl)ethan-1-one]",0
25,"O=C(CCl)Nc1ccc(Cl)c(S(=O)(=O)N2CCCCC2)c1 [4-P14, 2-chloro-N-[4-chloro-3-(piperidine-1-sulfonyl)phenyl]acetamide]",110.589
26,"CC(C)CC(=O)Nc1ccc(C(=O)CCl)cc1 [10-N06, N-[4-(2-chloroacetyl)phenyl]-3-methylbutanamide]",76.8362

row,Compound,% of control remaining [%]
1,"Cc1oc(C(=O)O)cc1C(=O)CCl [10-M21, 4-(2-chloroacetyl)-5-methylfuran-2-carboxylic acid]",100.37
2,"COc1cc([N+](=O)[O-])ccc1N1C(=O)C=CC1=O [10-H13, 1-(2-methoxy-4-nitrophenyl)-2,5-dihydro-1H-pyrrole-2,5-dione]",24.625
3,"N#CC(=Cc1ccccc1OC(F)F)C(=O)Nc1ccccc1Cl [9-M21, N-(2-chlorophenyl)-2-cyano-3-[2-(difluoromethoxy)phenyl]prop-2-enamide]",89.5309
4,"O=C1C=CC(=O)N1c1ccc(OC(F)F)cc1 [10-P11, 1-[4-(difluoromethoxy)phenyl]-2,5-dihydro-1H-pyrrole-2,5-dione]",36.7816
5,"O=C(CCl)c1c(-c2ccc(F)cc2)[nH]c2ccccc12 [10-P04, 2-chloro-1-[2-(4-fluorophenyl)-1H-indol-3-yl]ethan-1-one]",95.8504
6,"NC(=O)Nc1ccc(C(=O)CCl)cc1 [10-J07, [4-(2-chloroacetyl)phenyl]urea]",65.4588
7,"Cc1nn(CCC(=O)N2CCSSCC2)c(C)c1[N+](=O)[O-] [10-J05, 3-(3,5-dimethyl-4-nitro-1H-pyrazol-1-yl)-1-(1,2,5-dithiazepan-5-yl)propan-1-one]",92.1099
8,"O=C(CCl)Cc1cccc(F)c1 [10-C11, 1-chloro-3-(3-fluorophenyl)propan-2-one]",7.637
9,"CC(Cl)C(=O)Nc1ccc(F)c(Cl)c1 (stereo not drawn) [4-A04, 2-chloro-N-(3-chloro-4-fluorophenyl)propanamide]",99.7196
10,"NS(=O)(=O)c1cccc2cc(NC(=O)CCl)ccc12 [5-K16, 2-chloro-N-(5-sulfamoylnaphthalen-2-yl)acetamide]",109.11
11,"Cn1ccc(C(=O)CCl)c1 [10-D08, 2-chloro-1-(1-methyl-1H-pyrrol-3-yl)ethan-1-one]",103.176
12,"CC(Cl)C(=O)Nc1nc(-c2ccccc2)cs1 (stereo not drawn) [6-L10, 2-chloro-N-(4-phenyl-1,3-thiazol-2-yl)propanamide]",85.6953
13,"Cc1c(Cl)cccc1NC(=O)CNC(=O)CCl [5-N20, 2-chloro-N-{[(3-chloro-2-methylphenyl)carbamoyl]methyl}acetamide]",102.049
14,"CCCn1c(C)cc(C=C(C#N)C(=O)Nc2ccc3c(c2)OCO3)c1C [9-G07, N-(1,3-dioxaindan-5-yl)-2-cyano-3-(2,5-dimethyl-1-propyl-1H-pyrrol-3-yl)prop-2-enamide]",88.5792
15,"C=CC(=O)N1CCC(F)CC1 [1-D14, 1-(4-fluoropiperidin-1-yl)prop-2-en-1-one]",79.2444
16,"c1nc(N2CCSSCC2)c2c3c(sc2n1)CCCC3 [10-M22, 3-(1,2,5-dithiazepan-5-yl)-8-thia-4,6-diazatricyclo[7.4.0.0,2,7]trideca-1(9),2,4,6-tetraene]",79.3298
17,"O=C1C=CC(=O)N1c1ccccc1Sc1ccc(Cl)cc1 [10-A03, 1-{2-[(4-chlorophenyl)sulfanyl]phenyl}-2,5-dihydro-1H-pyrrole-2,5-dione]",28.6772
18,"N#CC(=Cc1ccc([N+](=O)[O-])cc1)C(=O)Nc1ccc(Cl)cc1 [8-O11, N-(4-chlorophenyl)-2-cyano-3-(4-nitrophenyl)prop-2-enamide]",68.7288
19,"C=CC(=O)N(Cc1ccc(Cl)cc1Cl)CC1CCC(O)C1 (stereo not drawn) [1-B04, N-[(2,4-dichlorophenyl)methyl]-N-[(3-hydroxycyclopentyl)methyl]prop-2-enamide]",107.949
20,"Cc1cc(C(=O)C(C)Cl)c(C)n1Cc1ccco1 (stereo not drawn) [10-E06, 2-chloro-1-{1-[(furan-2-yl)methyl]-2,5-dimethyl-1H-pyrrol-3-yl}propan-1-one]",94.9153
21,"COc1ccc(C=C(C#N)C(=O)Nc2ccc(Cl)c(Cl)c2)cc1 [8-C03, 2-cyano-N-(3,4-dichlorophenyl)-3-(4-methoxyphenyl)prop-2-enamide]",89.395
22,"CC(=O)N(C)Cc1ccc(C(=O)CCl)cc1 [10-H04, N-{[4-(2-chloroacetyl)phenyl]methyl}-N-methylacetamide]",100.682
23,"O=C1C=CC(=O)N1c1ccc(OC(F)(F)F)cc1 [10-J19, 1-[4-(trifluoromethoxy)phenyl]-2,5-dihydro-1H-pyrrole-2,5-dione]",30.0799
24,"CC(C)NC(=O)C(C#N)=Cc1cccs1 [8-H15, 2-cyano-N-(propan-2-yl)-3-(thiophen-2-yl)prop-2-enamide]",71.0401
25,"CC(=O)N1c2ccc(C(=O)CCl)cc2CC1C (stereo not drawn) [10-I20, 1-(1-acetyl-2-methyl-2,3-dihydro-1H-indol-5-yl)-2-chloroethan-1-one]",84.473
